High-throughput results (PubChem)
USP28 inh: inhibitors of human USP28 deubiquitinase | Ubiquitin carboxyl-terminal hydrolase 28 (Homo sapiens), Q96RU2 | purified USP28, Ub-rhodamine cleavage fluorescence, 30 min | inhibition, % at 25 µM | hit rate 3% among 47,000 | AID 1645857, 2021
OTUD3 block: inhibitors of human OTUD3 deubiquitinase; AID 1645858, 2021; purified OTUD3, Ub-rhodamine fluorescence, 2 h; inhibition, % at 25 µM; hit rate 0.7% among 47,000
USP30 block: inhibitors of human USP30 deubiquitinase | Ubiquitin carboxyl-terminal hydrolase 30 (Homo sapiens), Q70CQ3 | purified USP30, Ub-rhodamine cleavage fluorescence | inhibition, % at 25 µM | hit rate 5.3% among 47,000 | AID 1645860, 2021
USP17 block: inhibitors of human USP17 deubiquitinase; hit rate 6.5% among 47,000; AID 1645855, 2021; Ubiquitin carboxyl-terminal hydrolase 17-like protein 5 (Homo sapiens), A8MUK1; purified USP17, Ub-rhodamine cleavage fluorescence, 3 h; inhibition, % at 50 µM
Target sequence (A8MUK1 whole entry, looked up): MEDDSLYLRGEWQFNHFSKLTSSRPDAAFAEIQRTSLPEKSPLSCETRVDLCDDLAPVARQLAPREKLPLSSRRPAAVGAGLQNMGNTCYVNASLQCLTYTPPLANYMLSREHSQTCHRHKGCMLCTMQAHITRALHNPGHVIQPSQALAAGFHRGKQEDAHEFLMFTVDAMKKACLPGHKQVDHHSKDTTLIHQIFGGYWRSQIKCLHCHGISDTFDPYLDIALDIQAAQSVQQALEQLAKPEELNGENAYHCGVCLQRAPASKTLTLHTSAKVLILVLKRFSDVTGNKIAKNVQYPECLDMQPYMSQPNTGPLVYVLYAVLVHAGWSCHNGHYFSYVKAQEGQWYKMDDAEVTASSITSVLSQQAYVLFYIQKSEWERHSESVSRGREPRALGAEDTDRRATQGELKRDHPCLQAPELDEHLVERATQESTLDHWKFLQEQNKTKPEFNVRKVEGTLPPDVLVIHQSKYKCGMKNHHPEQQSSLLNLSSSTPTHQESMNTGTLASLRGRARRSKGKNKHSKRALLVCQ
Starred values were filed as active, the others as inactive; / = not tested or not shown. The list is not random: actives were taken first. Their share in the collection is about 12%. Rule as the data show it: active = inhibition above about 30%; inactive = the rest.

SMILES	USP28 inh	OTUD3 block	USP30 block	USP17 block
CSCCC(NC(=O)c1ccc(C)nc1)c1nc2ccccc2[nH]1 (stereo not drawn)	1	4	3	5
CC1=C(c2ccc(C)c(C)c2)S(=O)(=O)NC1=NCC(=O)NCc1cccc(C)c1	3	-2	2	11
COC1CN(C(=O)c2ccno2)CCC(=O)N(C)c2ccccc21 (stereo not drawn)	0	8	-2	4
COc1ccc(-c2ocnc2C(=O)Nc2ccccc2F)cc1OC	27	37*	81*	76*
COc1ccc(CC(=O)N2CCN(c3ccc(-n4cccn4)nn3)CC2)cc1	26	2	34*	11
COc1ccc(/C(C#N)=C\c2ccc3c(c2)OCO3)cc1	33*	21	35*	29
Cc1cccc(Nc2cc(C3CCN(C(=O)c4cncnc4)CC3)ccn2)n1	8	9	32*	9
O=C(Nc1ccc(Cl)cn1)c1nn(C2CCS(=O)(=O)C2)c2c1CCCC2 (stereo not drawn)	-19	-10	-73	38*
O=C(Nc1cccc(-c2noc(C3CC3)n2)c1)C1CC(=O)N(c2ccccc2)C1 (stereo not drawn)	-4	-6	-3	40*
CC(C)NC(=O)N1CC[C@H]2N(C)CC[C@@]2(C(=O)Nc2ccccc2)CC1	7	9	14	2
Cc1cccc(N2CCN(CCNC(=O)c3cc4c(s3)CS(=O)(=O)C4)CC2)c1C	40*	-11	-45	-12
CC(=O)c1cccc(NC(=O)c2ccc3noc(-c4ccc(F)cc4)c3c2)c1	9	21	41*	0
CNC(=O)N1CC[C@@H]2Oc3ccccc3S(=O)(=O)N(Cc3cccnc3)[C@H]2CC1	-18	-4	-7	-1
O=C(Nc1cc(-c2ccccn2)no1)c1cccc(F)c1	7	-1	4	4
O=C(Cn1c(=O)n(CCC(=O)N2CCc3ccccc3C2)c(=O)c2ccccc21)NCc1ccccc1Cl	49*	26	53*	77*
CCCCS(=O)(=O)N1C[C@H]2C[C@H](C(=O)NCc3cccnc3)[C@@H](C1)O2	16	11	17	5
Cc1ccc2[nH]c3c(=O)n(CCC4=CCCCC4)cnc3c2c1	5	10	10	15
O=C(CSc1ccc2nnc(CCNS(=O)(=O)c3ccccc3)n2n1)Nc1ccc(Br)cc1	6	0	24	32*
COc1cc(C(=O)Nc2ccc3nccnc3c2)cc(OC)c1OC	34*	2	-33	18
COc1ccc(C(=O)N2CCCC2(C)c2nc(C)cc(N)n2)cc1 (stereo not drawn)	1	8	11	-2
O=C1c2ccccc2S(=O)(=O)N1Cc1ccc2nonc2c1	37*	16	15	9
Cc1cccc(CNC(=O)c2cccc(-c3cnc(N4CCCC4)nc3)c2)c1	-7	0	7	-3
Cc1nc2ccc(NC(=O)Nc3ccccc3F)cc2s1	40*	-14	-37	-12
O=C(NCC1CC1)c1cn(-c2nc(CN3CCOCC3)c3ccccn23)cn1	-77	-48	-236	-55
O=C(Nc1ccccc1)c1nc(-c2cn(Cc3ccc(F)cc3)nn2)no1	37*	5	55*	23
SMILES	USP28 inh	OTUD3 block	USP30 block	USP17 block
CCOC(=O)C1CCN(C(=O)COc2ccc3c(=O)c(Oc4ccc(F)cc4)c(C)oc3c2)CC1	3	0	30*	0
COC(=O)c1ccc(CNC(=O)COC(=O)c2cc(-c3ccccc3)nc3ccccc23)cc1	9	21	47*	9
O=C(Nc1cccc(Cl)c1)N1CCC(c2cc(-c3ccco3)n[nH]2)CC1	39*	33*	-79	64*
CC(C)(C)C(=O)Nc1ccc(C(=O)Nc2cccc(-c3nnc(-c4ccccc4)o3)c2)cc1	30	18	55*	44*
O=C(Cc1nnc(-c2cnccn2)o1)Nc1ccc(F)c(Cl)c1	14	4	17	13
COc1ccc(S(=O)(=O)N2CCOCC2)cc1NC(=O)C1Cc2ccccc2CN1C(=O)c1ccco1 (stereo not drawn)	-12	-16	-180	-1
CCc1c(C(C)S(=O)(=O)c2ccccc2)[nH]c(=O)n1Cc1cccs1 (stereo not drawn)	10	13	9	10
COc1cc(O)c2c(c1)COC(=O)c1c(O)cc(C)cc1O2	13	17	9	5
CC(C)CC(=O)N1CCCC(c2nc(N3CCOCC3)ncc2-c2cccnc2)C1 (stereo not drawn)	-5	-3	10	-1
COc1ccc2c(c1)c1ncn(CCC3=CCCCC3)c(=O)c1n2C	47*	16	31*	16
COc1cccc(-c2cc(C(=O)Nc3cccc(C(C)=O)c3)[nH]n2)c1	-32	-39	-64	2
CCc1ccccc1NC(=O)N1CCCC1c1c(C)noc1CC (stereo not drawn)	-1	-4	0	/
O=C(NCc1ccccc1Cl)c1cc(S(=O)(=O)N2CCC3(CC2)OCCO3)ccc1F	16	-2	0	4
